Experimental findings from PubChem BioAssay (Tox21) are described below.

Records with an inconclusive call do not appear. Where a call stands in place of a potency, no number is given. The source made the active and inactive calls. The call rests on the fitted dose curve.

The assay is described as follows: p53 small molecule agonists, cell-based qHTS assay: qHTS cell viability counter screen (AID 1963581). Further: nearly all actives have a fitted effect of over 45% in size. The note with it: p53RE-bla HCT-116 viability, ATP luminescence, 16 h; series mostly up to 66 µM. An excerpt: National Center for Advancing Translational Sciences [NCATS]
Division of Preclinical Innovation [DPI]
U.S. Environmental Protection Agency [EPA]
National Institutes of Environmental Health Sciences [NIEHS]
National Toxicology Program [NTP]
U.S. Food and Drug Administration [FDA]
p53, a tumor suppressor protein, is activated following cellular insult, including DNA damage and other cellular stresses. The activation of p53 regulates cell fate by inducing DNA repair, cell cycle arrest, apoptosis, or cellular senescence. The activation of p53, therefore, is a good indicator of DNA damage and other cellular stresses. The CellSensor p53RE-bla HCT-116 cell line (Invitrogen) contains a stably integrated beta-lactamase reporter gene under control of the p53 response elements. The activation of the reporter gene under culture conditions can be detected by fluorescence intensity. This cell line was used to screen the Tox21 compound library in a 1536-well plate format and to identify agonists that activate the p53 signaling pathway. The cytotoxicity of the Tox21 compound library against the p53 RE-bla HCT-116 cell line was tested in parallel by measuring the intra cellular ATP content in the same wells.
Tox21 Assay Protocol Summary:
The p53RE-bla cells were dispensed at 4,000 cells/5 ul/well in 1536-well black wall/clear bottom plates using a Multidrop dispenser. After the assay plates were incubated at a 37 C/5% CO2 incubator for 5 hours, 23 nL of compounds dissolved in DMSO, positive controls or DMSO only was transferred to the assay plate by a pin tool. The plates were incubated at 37 C for 16 hours. After 1 uL of LiveBLAzerTM B/G FRET substrate was added using a Flying Reagent Dispenser, the plates were incubated at room temperature for 2 hours, and fluorescence intensity was measured by an Envision plate reader. For cell viability readout that measures cytotoxicity, 4 ul/well of CellTiter-Glo reagent was added into the assay plates using a Flying Reagent Dispenser. After 30 min incubation at room temperature, the luminescence intensity in the plates was measured using a ViewLux plate reader.
Turning to `CC(=O)OCCOCCOCCOC(C)=O`, the Potency result was “inactive”.

With `Cc1ccccc1C(=O)N1CC/C(=N\OS(=O)(=O)O)c2ccc(Cl)cc21`, the Potency entry was “inactive”.

Regarding `CCCOCCOCCO`, the Potency entry was “inactive”.

For `CC(C)=CCC[C@H](C)CC=O`, the Potency result was “inactive”.

Take `O=S1(=O)OC(c2ccc(O)cc2)(c2ccc(O)cc2)c2ccccc21`: the Potency result is “inactive”.

As to `C=C[C@H]1CN2CC[C@H]1C[C@H]2[C@H](O)c1ccnc2ccc(OC)cc12`, the Potency entry is “inactive”.

As to `CC(C)(O)C#CC(C)(C)O`, the Potency entry is “inactive”.

As to `O=C(O)c1cc(O)c(O)c(O)c1`, the Potency entry was “inactive”.

With `CCCCc1ccc(Cl)cc1`, the Potency result was “inactive”.

With `CCOc1ccc2c(c1)C(C)=CC(C)(C)N2`, the Potency entry was “inactive”.

In the case of `CCCCCC(=O)CC`, the Potency result is “inactive”.

Regarding `OCC1(CO)COCOC1`, the Potency entry was “inactive”.

Regarding `Cc1ccc(-c2ccccc2)cc1`, the Potency entry was “inactive”.

As for `O=P(O)(OCc1ccccc1)OCc1ccccc1`, the Potency result is “inactive”.

As for `CCc1occc(=O)c1O`, the Potency result was “inactive”.

For `c1c[nH]cn1`, the Potency result is “inactive”.

With `CC1(C)O[C@@H]2C[C@H]3[C@@H]4C[C@H](F)C5=CC(=O)C=C[C@]5(C)[C@@]4(F)[C@@H](O)C[C@]3(C)[C@]2(C(=O)CO)O1`, the Potency entry is “inactive”.

Take `CC(C)(C)c1ccc(C=O)cc1`: the Potency entry is “inactive”.

As for `CC(C)CCOCCC(C)C`, the Potency entry was “inactive”.

`O=C[C@H](O)[C@H](O)[C@H](O)CO`: the Potency result is “inactive”.

Consider `CC1=CC[C@H](CC=O)C1(C)C`, for which the Potency entry is “inactive”.

Turning to `CC1=CC[C@@H](C(C)(C)O)CC1`, the Potency result is “inactive”.

Turning to `CC(C)(C)C1CCCCC1O` (stereo not given), the Potency entry is “inactive”.

As for `CC(=O)c1ccc(O)c(C(N)=O)c1`, the Potency result was “inactive”.

As to `NC(=O)N[C@@H](CCC(=O)O)C(=O)O`, the Potency entry is “inactive”.

In the case of `CC(C)=CCCC(C)CC=O` (stereo not given), the Potency result was “inactive”.

For `CC(=O)N(O)CCCCCNC(=O)CCC(=O)N(O)CCCCCNC(=O)CCC(=O)N(O)CCCCCN`, the Potency entry was “inactive”.

Take `CO[C@@H]1[C@@H](O[C@@H]2O[C@H](C)[C@@H](O[C@H]3C[C@@](C)(O)[C@@H](O)[C@H](C)O3)[C@H](N(C)C)[C@H]2O)[C@@H](CC=O)C[C@@H](C)[C@@H](O[C@@H]2CC[C@H](N(C)C)[C@@H](C)O2)/C=C/C=C/C[C@@H](C)OC(=O)C[C@H]1OC(C)=O`: the Potency entry was “inactive”.

As for `NC(=O)NC1N=C([O][Al])NC1=O` (stereo not given), the Potency result is “inactive”.

Consider `CC(C)OC(=O)CCCCC(=O)OC(C)C`, for which the Potency result is “inactive”.

`CCC(N)(CO)CO`: the Potency result is “inactive”.

Regarding `Cc1ccc(C(=O)O)cc1`, the Potency result is “inactive”.

In the case of `CC1CC(OC(=O)c2ccccc2O)CC(C)(C)C1` (stereo not given), the Potency entry was “inactive”.

With `NC(=O)c1ccc([N+](=O)[O-])cc1`, the Potency result is “inactive”.

For the molecule `CC(=O)c1cc(C)oc1C`, the Potency result was “inactive”.

Consider `NNc1nncc2ccccc12`, for which the Potency result is “inactive”.

In the case of `COc1cc(/C=C/C(=O)O[C@H]2CC[C@]34C[C@]35CC[C@]3(C)[C@@H]([C@H](C)CCC=C(C)C)CC[C@@]3(C)[C@@H]5CC[C@H]4C2(C)C)ccc1O`, the Potency result is “inactive”.

As for `c1ccc2ncccc2c1`, the Potency result was “inactive”.

Turning to `Cc1cc(C)cc(OCC2CNC(=O)O2)c1` (stereo not given), the Potency result is “inactive”.

`NC(=O)c1ccccc1N`: the Potency result is “inactive”.
